Data as given in PubChem BioAssay (NCI).
This is part of a sample that, as a whole, favours compounds with a hit. Of some 79,000 tested, about 15% had one in any assay. Active and inactive are the calls of the source. Rule as the data show it: active = growth inhibition above about 70%; inactive = the rest.

Legend:
[1] = NCI Yeast Anticancer Drug Screen. Data for the rad50 strain (AID 155);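 also: 0% = growth of vehicle-only cultures of the same strain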; conditions: S. cerevisiae rad50 strain growth inhibition, active compounds read high
Procedure, shortened: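 A DNA repair-deficient yeast mutant serves as the test organism; compound-induced growth inhibition is calculated against vehicle-treated cells.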

[2] = NCI Yeast Anticancer Drug Screen. Data for the mec2-1 strain (AID 157); conditions: S. cerevisiae mec2-1 strain, active compounds read high
Procedure, shortened: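 Vehicle-treated cultures served as reference for growth inhibition of compound-exposed mec2-1 yeast.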

[3] = NCI Yeast Anticancer Drug Screen. Data for the sgs1 mgt1 strain (AID 161);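 also: 0% = growth of cultures given vehicle only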; conditions: S. cerevisiae sgs1 mgt1 strain, active compounds read high
Procedure, shortened: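 Read-out: growth inhibition vs vehicle controls. Cells: mutant yeast strain deficient in DNA damage repair.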

[4] = NCI Yeast Anticancer Drug Screen. Data for the cln2 rad14 strain (AID 165);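 also: 0% = growth equal to vehicle treated cultures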; conditions: S. cerevisiae cln2 rad14 strain, active compounds read high
Procedure, shortened: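 Each compound was tested on cln2 rad14 yeast. Inhibition of growth was calculated against vehicle-exposed controls.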

[5] = NCI Yeast Anticancer Drug Screen. Data for the bub3 strain (AID 167); conditions: S. cerevisiae bub3 mutant strain, active compounds read high
Procedure, shortened: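 Inhibition values come from growth of compound-treated mutant yeast normalised to vehicle-treated controls.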

[6] = NCI Yeast Anticancer Drug Screen. Data for the mlh1 rad18 strain (AID 175); conditions: S. cerevisiae mlh1 rad18 strain growth inhibition, active compounds read high
Procedure, shortened: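 Vehicle-treated cultures served as the reference for growth inhibition in a yeast strain carrying DNA damage repair alterations exposed to each compound.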

[7] = at 5.0 µM (retest, dose inferred, filed as 0.5)
[8] = at 50.0 µM (retest, dose inferred, filed as 5.0)

Structure (SMILES)	growth inhibition [1, 7]	growth inhibition [1, 8]	growth inhibition ([1]; at 50.0 µM)	growth inhibition [2, 7]	growth inhibition [2, 8]	growth inhibition ([2]; at 50.0 µM)	growth inhibition [3, 7]	growth inhibition [3, 8]	growth inhibition ([3]; at 50.0 µM)	growth inhibition [4, 7]	growth inhibition [4, 8]	growth inhibition ([4]; at 50.0 µM)	growth inhibition [5, 7]	growth inhibition [5, 8]	growth inhibition ([5]; at 50.0 µM)	growth inhibition [6, 7]	growth inhibition [6, 8]	growth inhibition ([6]; at 50.0 µM)
COC(=O)C1=C(C)NC(C)=C([N+](=O)[O-])C1c1cccc(N=O)c1 (stereo not drawn)	22% (inactive)	68% (inactive)	74.2% (active)	16% (inactive)	98% (active)	72.1% (active)	27% (inactive)	86% (active)	89.8% (active)	28% (inactive)	45% (inactive)	57.2% (inactive)	26% (inactive)	93% (active)	90.2% (active)	33% (inactive)	97% (active)	84.4% (active)
CCCCCOC(=O)C(C)SC#N (stereo not drawn)	12% (inactive)	45% (inactive)	42.2% (inactive)	-13% (inactive)	54% (inactive)	47.9% (inactive)	4% (inactive)	80% (active)	66.7% (inactive)	6% (inactive)	29% (inactive)	92.3% (active)	9% (inactive)	52% (inactive)	54.9% (inactive)	19% (inactive)	44% (inactive)	73.8% (active)
CN(C)CCNc1ccc2nnn3c4ccc(O)cc4c(=O)c1c23	32% (inactive)	51% (inactive)	12.1% (inactive)	-3% (inactive)	-4% (inactive)	-3.1% (inactive)	12% (inactive)	23% (inactive)	-6.05% (inactive)	19% (inactive)	32% (inactive)	25.4% (inactive)	18% (inactive)	32% (inactive)	-0.1% (inactive)	27% (inactive)	15% (inactive)	33.8% (inactive)
c1ccc2cc3nc4ccccc4nc3cc2c1	44% (inactive)	82% (active)	87.9% (active)	21% (inactive)	38% (inactive)	51.4% (inactive)	13% (inactive)	22% (inactive)	20.9% (inactive)	15% (inactive)	38% (inactive)	70.1% (active)	42% (inactive)	57% (inactive)	68.3% (inactive)	25% (inactive)	58% (inactive)	73% (active)
CCOC(=O)Nc1cc(NC(C)/C(=N/O)c2ccccc2)c([N+](=O)[O-])c(N)n1 (stereo not drawn)	-18% (inactive)	97% (active)	42.6% (inactive)	-5% (inactive)	47% (inactive)	59.5% (inactive)	1% (inactive)	69% (inactive)	47.5% (inactive)	-21% (inactive)	98% (active)	24.9% (inactive)	-10% (inactive)	87% (active)	62.1% (inactive)	-5% (inactive)	82% (active)	44.2% (inactive)
Cc1ccc(C2COc3cc(O)c(O)cc3C2)cc1 (stereo not drawn)	29% (inactive)	99% (active)	99.5% (active)	33% (inactive)	99% (active)	99.6% (active)	32% (inactive)	99% (active)	99.5% (active)	11% (inactive)	99% (active)	96.2% (active)	32% (inactive)	99% (active)	99.6% (active)	51% (inactive)	99% (active)	99.4% (active)
